Laboratory results as given in PubChem BioAssay AID1159580 (chemical genetic matrix, 2015).
Values joined by “and” are separate entries in the source; they are usually repeats but may differ in a detail not shown here. Identical values can stand only once. Screen size: about 5,500 compounds; about 2,000 (36%) were called active. Another 18% or so got no clear call; they are omitted. Rule as the data show it: active = normalized growth mostly below about 0.91 (no sharp cut-off); inconclusive = no clear call, values can overlap the other calls; inactive = mostly above about 0.92. The list shows a part of the results.

Assay: chemical genetic growth profiling, strain panel (AID 1159580);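 also: tested at 20 µM; growth read once vehicle control cultures reached saturation at 30 °C; 1 = growth at the plate median or of vehicle wells; lower values mean less growth of the strain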
Settings: S. cerevisiae deletion strains, growth OD

Measured: normalized growth

COC(=O)CCC(C)[C@H]1CCC2C3C(C[C@H](O)[C@@]21C)[C@@]1(C)CC[C@@H](O)C[C@H]1C[C@H]3O (some centres undefined)
inactive: locus YAL013W, strain DEP1, active compounds read low 1.03 | locus YAL021C, strain ccr4, active compounds read low 1.01 | locus YAL026C, strain drs2, active compounds read low 0.997 | locus YAL030W, strain snc1, active compounds read low 1.01 | locus YBL061C, strain skt5, active compounds read low 1.01 | locus YBR009C, strain hhf1, active compounds read low 1 | locus YBR021W, strain FUR4, active compounds read low 0.952 | locus YBR023C, strain chs3, active compounds read low 1 | locus YBR171W, strain sec66, active compounds read low 1.01 | locus YBR229C, strain ROT2, active compounds read low 1.03 | locus YBR279W, strain paf1, active compounds read low 1.01 | locus YCL011C, strain gbp2, active compounds read low 1.02 | locus YCL016C, strain dcc1, active compounds read low 1.02 | locus YCL029C, strain bik1, active compounds read low 1.04 | locus YCL061C, strain MRC1, active compounds read low 1.02 | locus YCL069W, strain vba3, active compounds read low 1 | locus YCR088W, strain abp1, active compounds read low 1.02 | locus YDL005C, strain med2, active compounds read low 0.999 | locus YDL035C, strain GPR1, active compounds read low 1.01 | locus YDL040C, strain nat1, active compounds read low 1.01 | locus YDL074C, strain BRE1, active compounds read low 0.983 | locus YDL101C, strain DUN1, active compounds read low 1.01 | locus YDL185W, strain tfp1, active compounds read low 1.02 | locus YDL192W, strain arf1, active compounds read low 1.02 | locus YDR001C, strain nth1, active compounds read low 1.01 | locus YDR069C, strain doa4, active compounds read low 1 | locus YDR101C, strain arx1, active compounds read low 1.01 | locus YDR137W, strain rgp1, active compounds read low 1.07 | locus YDR150W, strain NUM1, active compounds read low 1.02 | locus YDR159W, strain sac3, active compounds read low 0.994 | locus YDR162C, strain NBP2, active compounds read low 1.02 | locus YDR195W, strain ref2 1 | locus YDR297W, strain sur2, active compounds read low 1.01 | locus YDR318W, strain mcm21, active compounds read low 1.01 | locus YDR334W, strain swr1, active compounds read low 1.01 | locus YDR335W, strain msn5, active compounds read low 1.01 | locus YDR388W, active compounds read low 1.02 | locus YDR392W, strain spt3, active compounds read low 0.965 | locus YDR502C, strain sam2, active compounds read low 1.02 | locus YEL003W, strain gim4, active compounds read low 1.01 | locus YEL037C, strain rad23, active compounds read low 1.01 | locus YEL061C, strain CIN8 (second series), active compounds read low 1.01 | locus YEL061C, strain CIN8, active compounds read low 1 | locus YER015W, strain faa2, active compounds read low 1.02 | locus YER016W, strain bim1, active compounds read low 1.01 | locus YER110C, active compounds read low 1.02 | locus YER111C, strain swi4, active compounds read low 1.01 | locus YER155C, strain BEM2 (second series), active compounds read low 1.02 | locus YER155C, strain BEM2, active compounds read low 1.02 | locus YER167W, strain BCK2, active compounds read low 1 | locus YFR010W, strain ubp6, active compounds read low 0.996 | locus YGL078C, strain dbp3, active compounds read low 1.02 | locus YGL086W, strain mad1, active compounds read low 1.01 | locus YGL167C, strain pmr1, active compounds read low 1.01 | locus YGL173C, strain kem1, active compounds read low 1.01 | locus YGL227W, strain vid30, active compounds read low 1.02 | locus YGL240W, strain doc1, active compounds read low 1.04 | locus YGL248W, strain PDE1, active compounds read low 1.01 | locus YGL253W, strain hxk2, active compounds read low 0.96 | locus YGR078C, strain PAC10, active compounds read low 1 | locus YGR135W, strain pre9, active compounds read low 1 | locus YGR252W, strain gcn5, active compounds read low 0.909 | locus YHR013C, strain ard1, active compounds read low 1.02 | locus YHR027C, strain rpn1, active compounds read low 1 | locus YHR030C, strain SLT2, active compounds read low 1.02 and 1.01 | locus YHR079C, strain IRE1 (second series), active compounds read low 1.03 | locus YHR079C, strain IRE1, active compounds read low 0.984 | locus YHR094C, strain hxt1, active compounds read low 1.06 | locus YHR129C, strain ARP1, active compounds read low 1.01 | locus YHR142W, strain chs7, active compounds read low 0.976 | locus YHR200W, strain rpn10, active compounds read low 1 | locus YIL066C, strain RNR3, active compounds read low 1.01 | locus YIL073C, strain SPO22, active compounds read low 1.07 | locus YIL125W, strain kgd1, active compounds read low 1.03 | locus YIR030C, strain dcg1, active compounds read low 1.03 | locus YJL092W, strain hpr5, active compounds read low 1.01 | locus YJL095W, strain BCK1 (second series), active compounds read low 1.02 | locus YJL095W, strain BCK1, active compounds read low 0.976 and 0.998 | locus YJL115W, strain asf1, active compounds read low 1.01 | locus YJL129C, strain trk1, active compounds read low 1.03 | locus YJL134W, strain LCB3, active compounds read low 1.03 | locus YJL154C, strain vps35, active compounds read low 1.02 | locus YJL164C, strain tpk1, active compounds read low 1.01 | locus YJL166W, strain qcr8, active compounds read low 1.02 | locus YJL168C, strain set2, active compounds read low 1.03 | locus YJL187C, strain SWE1 (second series), active compounds read low 1.02 | locus YJL187C, strain SWE1, active compounds read low 1.01 | locus YJR043C, strain POL32, active compounds read low 0.999 | locus YJR066W, strain TOR1, active compounds read low 0.949
